Several values for one entry are separate records, joined by “and”; a condition that tells them apart may be missing. Equal values may be shown once. This is part of a sample that, as a whole, favours compounds with a hit. Of some 83,000 tested, about 20% had one in any assay.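 Activity criterion: percent growth below 10, measured after cells in 96-well plates were exposed to a single compound concentration for 48 hours.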 Activity calls are given as the source filed them.
Key:
Assay in all cases: NCI-60 one-dose screen, 48 h (100 = growth as untreated, 0 = no growth, -100 = all killed)
T-47D breast = system: T-47D breast
BT-549 breast = system: BT-549 breast
MDA-MB-435 melanoma = system: MDA-MB-435 melanoma
SW-620 colon = system: SW-620 colon
MCF7 breast = system: MCF7 breast
HCT-116 colon = system: HCT-116 colon
HCC-2998 colon = system: HCC-2998 colon
KM12 colon = settings: 10 µM unless noted

Measured: growth

O=c1ccn2c(n1)OC1CC2OC1COC(c1ccccc1)(c1ccccc1)c1ccccc1 (configuration not stated)
active: MDA-MB-435 melanoma; 100 µM -4.08%
inactive: T-47D breast; 10 µM 109% | T-47D breast; 100 µM 102% | BT-549 breast; 10 µM 123% | BT-549 breast; 100 µM 88.4% | MDA-MB-435 melanoma; 10 µM 103% | SW-620 colon; 10 µM 108% | SW-620 colon; 100 µM 90.4% | MCF7 breast; 10 µM 95.4% | MCF7 breast; 100 µM 46.7% | HCT-116 colon; 10 µM 101% | HCT-116 colon; 100 µM 40.1% | HCC-2998 colon; 10 µM 106% | HCC-2998 colon; 100 µM 100%

COCCNC(C)=O
inactive: T-47D breast; 10 µM unless noted 89.5% | BT-549 breast; 10 µM unless noted 106% | MDA-MB-435 melanoma; 10 µM unless noted 105% | SW-620 colon; 10 µM unless noted 105% | MCF7 breast; 10 µM unless noted 94.1% | HCT-116 colon; 10 µM unless noted 105% | HCC-2998 colon; 10 µM unless noted 118%

Nc1nc(=S)c2[nH]cnc2[nH]1
inactive: BT-549 breast; 10 µM unless noted 30.7% and 19.5% | SW-620 colon; 10 µM unless noted 23.3% and 15.9% | KM12 colon 10.1% and 11.5%
12.3% (inactive) and 5.25% (active): T-47D breast; 10 µM unless noted
12.3% (inactive) and 5.49% (active): MDA-MB-435 melanoma; 10 µM unless noted
active: MCF7 breast; 10 µM 8.17% and -0.975% | MCF7 breast; 250 µM -5.31% and -50.8% | HCT-116 colon; 10 µM unless noted 9.54% and -8.26% | HCC-2998 colon; 10 µM unless noted 6.28%

CCOP(C)(=O)/C(Cc1ccc(OC)c(OC)c1)=N\O (configuration not stated)
inactive: T-47D breast; 10 µM unless noted 115% | BT-549 breast; 10 µM unless noted 115% | MDA-MB-435 melanoma; 10 µM unless noted 104% | SW-620 colon; 10 µM unless noted 99.2% | MCF7 breast; 10 µM unless noted 104% | HCT-116 colon; 10 µM unless noted 103% | HCC-2998 colon; 10 µM unless noted 98.5%

C/C(=C\c1ccccc1)C(O)C(=O)c1nc2ccc([N+](=O)[O-])cc2[nH]c1=O (configuration not stated)
inactive: T-47D breast; 10 µM unless noted 77.5% | BT-549 breast; 10 µM unless noted 78.9% | MDA-MB-435 melanoma; 10 µM unless noted 99.5% | SW-620 colon; 10 µM unless noted 104% | MCF7 breast; 10 µM unless noted 79.3% | HCT-116 colon; 10 µM unless noted 91.4% | HCC-2998 colon; 10 µM unless noted 106%

O=C(O)C(Cc1ccc(OS(=O)(=O)Cc2ccccc2)cc1)NS(=O)(=O)Cc1ccccc1 (configuration not stated)
inactive: T-47D breast; 10 µM unless noted 101% and 99.9% | BT-549 breast; 10 µM unless noted 104% and 106% | MDA-MB-435 melanoma; 10 µM unless noted 98.7% and 111% | SW-620 colon; 10 µM unless noted 105% | MCF7 breast; 10 µM unless noted 91.4% and 98.4% | HCT-116 colon; 10 µM unless noted 105% and 109% | HCC-2998 colon; 10 µM unless noted 115%

O=C(c1ccncc1)c1c(Cc2ccccc2)ccc2ccccc12
inactive: T-47D breast; 10 µM unless noted 113% | MDA-MB-435 melanoma; 10 µM unless noted 83.2% | SW-620 colon; 10 µM unless noted 90.4% | MCF7 breast; 10 µM unless noted 101% | HCT-116 colon; 10 µM unless noted 82% | HCC-2998 colon; 10 µM unless noted 37.3%
active: BT-549 breast; 10 µM unless noted -7.98%

C#CCOC(=O)C(N)CS (configuration not stated)
inactive: T-47D breast; 10 µM unless noted 119% | BT-549 breast; 10 µM unless noted 108% | MDA-MB-435 melanoma; 10 µM unless noted 96.6% | SW-620 colon; 10 µM unless noted 97.1% | MCF7 breast; 10 µM 93% | MCF7 breast; 100 µM 90.4% and 76.4% | HCT-116 colon; 10 µM unless noted 101% | HCC-2998 colon; 10 µM unless noted 107% | KM12 colon 102%

O=C(O)c1cc(=O)[nH]c(=O)[nH]1
inactive: T-47D breast; 10 µM unless noted 101% and 105% | BT-549 breast; 10 µM unless noted 97.2% | MDA-MB-435 melanoma; 10 µM unless noted 96.7% and 113% | SW-620 colon; 10 µM unless noted 111% and 103% | MCF7 breast; 10 µM unless noted 98.7% | HCT-116 colon; 10 µM unless noted 107% | HCC-2998 colon; 10 µM unless noted 99.3%

CN(C=O)c1ccccc1
inactive: T-47D breast; 10 µM unless noted 86.7% | BT-549 breast; 10 µM unless noted 93.1% | MDA-MB-435 melanoma; 10 µM unless noted 102% | SW-620 colon; 10 µM unless noted 104% | MCF7 breast; 10 µM unless noted 87.4% | HCT-116 colon; 10 µM unless noted 89% | HCC-2998 colon; 10 µM unless noted 101%

Cc1ccc2cccc([N+](=O)[O-])c2n1
inactive: T-47D breast; 10 µM unless noted 97.4% and 97.8% | BT-549 breast; 10 µM unless noted 121% and 93.5% | MDA-MB-435 melanoma; 10 µM unless noted 110% and 108% | SW-620 colon; 10 µM unless noted 119% and 103% | MCF7 breast; 10 µM unless noted 105% and 95.7% | HCT-116 colon; 10 µM unless noted 114% and 97.7% | HCC-2998 colon; 10 µM unless noted 102% and 103%

O=C(c1ccc(Cl)cc1)C1C(c2ccccc2)C1[N+](=O)[O-] (configuration not stated)
inactive: T-47D breast; 10 µM unless noted 89.3% | BT-549 breast; 10 µM unless noted 99.3% | MDA-MB-435 melanoma; 10 µM unless noted 114% | SW-620 colon; 10 µM unless noted 104% | MCF7 breast; 10 µM unless noted 96% | HCT-116 colon; 10 µM unless noted 106% | HCC-2998 colon; 10 µM unless noted 96.9%

O=P(O)(O)OC1C(OP(=O)(O)O)C(OP(=O)(O)O)C(OP(=O)(O)O)C(OP(=O)(O)O)C1OP(=O)(O)O.[Cu+2] (configuration not stated)
inactive: T-47D breast; 10 µM unless noted 101% | BT-549 breast; 10 µM unless noted 126% | MDA-MB-435 melanoma; 10 µM unless noted 101% | SW-620 colon; 10 µM unless noted 95.6% | MCF7 breast; 10 µM unless noted 86.8% | HCT-116 colon; 10 µM unless noted 96.6% | HCC-2998 colon; 10 µM unless noted 96.3% | KM12 colon 100%

CCOC(=O)c1ccc(C(=N)N)cc1
inactive: T-47D breast; 10 µM unless noted 105% | BT-549 breast; 10 µM unless noted 119% | MDA-MB-435 melanoma; 10 µM unless noted 109% | SW-620 colon; 10 µM unless noted 102% | MCF7 breast; 10 µM unless noted 95.3% | HCT-116 colon; 10 µM unless noted 106% | HCC-2998 colon; 10 µM unless noted 103% | KM12 colon 109%

Cn1c(N)c(N=O)c(=O)n(C)c1=O
inactive: T-47D breast; 10 µM unless noted 105% and 99.8% | BT-549 breast; 10 µM unless noted 111% and 96.8% | MDA-MB-435 melanoma; 10 µM unless noted 109% and 102% | SW-620 colon; 10 µM unless noted 106% and 101% | MCF7 breast; 10 µM unless noted 98.1% and 99.5% | HCT-116 colon; 10 µM unless noted 102% and 90.8% | HCC-2998 colon; 10 µM unless noted 106% | KM12 colon 106% and 94.8%

O=S(=O)(O)c1ccc2cc(O)ccc2c1
inactive: T-47D breast; 10 µM unless noted 102% | BT-549 breast; 10 µM unless noted 105% | MDA-MB-435 melanoma; 10 µM unless noted 107% | SW-620 colon; 10 µM unless noted 99.9% | MCF7 breast; 10 µM unless noted 99.8% | HCT-116 colon; 10 µM unless noted 108% | HCC-2998 colon; 10 µM unless noted 109% | KM12 colon 110%

C/C(CC(C)C)=N/NC(N)=S
inactive: T-47D breast; 10 µM unless noted 39% | BT-549 breast; 10 µM unless noted 107% | MDA-MB-435 melanoma; 10 µM unless noted 104% | SW-620 colon; 10 µM unless noted 85.4% | MCF7 breast; 10 µM unless noted 21.3% | HCT-116 colon; 10 µM unless noted 11.8% | HCC-2998 colon; 10 µM unless noted 101% | KM12 colon 101%

CN1C2C=CC(=O)C1C1C(=O)N(c3ccccc3)C(=O)C12 (configuration not stated)
inactive: T-47D breast; 10 µM unless noted 68.5% | BT-549 breast; 10 µM unless noted 52.9% | MDA-MB-435 melanoma; 10 µM unless noted 80.5% | SW-620 colon; 10 µM unless noted 37.3% | MCF7 breast; 10 µM unless noted 44.5% | HCT-116 colon; 10 µM unless noted 35.9% | HCC-2998 colon; 10 µM unless noted 113% | KM12 colon 56.3%

OC(CC(c1ccccc1)c1cccc2ccccc12)(c1ccccc1)c1ccccc1 (configuration not stated)
inactive: T-47D breast; 10 µM unless noted 64% and 81.8% | BT-549 breast; 10 µM unless noted 88.4% | MDA-MB-435 melanoma; 10 µM unless noted 96.9% and 88.9% | SW-620 colon; 10 µM unless noted 77% and 80.9% | MCF7 breast; 10 µM unless noted 79.1% and 79.3% | HCT-116 colon; 10 µM unless noted 58.9% and 46.3% | HCC-2998 colon; 10 µM unless noted 98.9% and 88.1% | KM12 colon 89.2% and 90.9%

CC(=O)Nc1ccc2oc(=O)ccc2c1
inactive: T-47D breast; 10 µM unless noted 85.3% | BT-549 breast; 10 µM unless noted 89.8% | MDA-MB-435 melanoma; 10 µM unless noted 105% | SW-620 colon; 10 µM unless noted 107% | MCF7 breast; 10 µM unless noted 110% | HCT-116 colon; 10 µM unless noted 86.5% | HCC-2998 colon; 10 µM unless noted 110% | KM12 colon 100%

O=C1C(=O)c2ccccc2C(O)=C1CC=C(Cl)Cl
inactive: T-47D breast; 10 µM unless noted 80.8% and 69% | BT-549 breast; 10 µM unless noted 63% and 71.6% | MDA-MB-435 melanoma; 10 µM unless noted 43.8% and 52.5% | SW-620 colon; 10 µM unless noted 50.1% and 52.6% | MCF7 breast; 10 µM unless noted 37.9% and 44.7% | HCT-116 colon; 10 µM unless noted 27.9% and 40% | HCC-2998 colon; 10 µM unless noted 61.8% and 64.4% | KM12 colon 48.1% and 45.8%

CCc1ccc(OC(=O)CCl)cc1
inactive: T-47D breast; 10 µM unless noted 100% | BT-549 breast; 10 µM unless noted 109% | MDA-MB-435 melanoma; 10 µM unless noted 100% | SW-620 colon; 10 µM unless noted 109% | MCF7 breast; 10 µM unless noted 103% | HCT-116 colon; 10 µM unless noted 102% | HCC-2998 colon; 10 µM unless noted 104% | KM12 colon 95%

COc1ccc(CCO)cc1
inactive: T-47D breast; 10 µM unless noted 101% | BT-549 breast; 10 µM unless noted 105% | MDA-MB-435 melanoma; 10 µM unless noted 109% | SW-620 colon; 10 µM unless noted 104% | MCF7 breast; 10 µM unless noted 102% | HCT-116 colon; 10 µM unless noted 94.6% | HCC-2998 colon; 10 µM unless noted 107% | KM12 colon 102%

CC(=O)Oc1ccc(C2(c3ccc(OC(C)=O)cc3)C(=O)Nc3ccccc32)cc1
inactive: MDA-MB-435 melanoma; 10 µM unless noted 110% and 126% | SW-620 colon; 10 µM unless noted 98.2% and 104% | HCT-116 colon; 10 µM unless noted 84.9% and 84.5% | KM12 colon 71.3% and 61.9%
9.09% (active) and 15.1% (inactive): MCF7 breast; 10 µM unless noted
active: T-47D breast; 10 µM unless noted -26.3% and -22.5% | BT-549 breast; 10 µM unless noted -33.3% and -8.43%
-3.15% (active) and 44.8% (inactive): HCC-2998 colon; 10 µM unless noted

COc1ccccc1OCC(O)CO (configuration not stated)
inactive: T-47D breast; 10 µM unless noted 91.4% and 105% | BT-549 breast; 10 µM unless noted 107% | MDA-MB-435 melanoma; 10 µM unless noted 76.7% and 96.1% | SW-620 colon; 10 µM unless noted 101% and 109% | MCF7 breast; 10 µM unless noted 94.1% and 105% | HCT-116 colon; 10 µM unless noted 106% and 102% | HCC-2998 colon; 10 µM unless noted 95% and 86.1% | KM12 colon 98% and 108%

O=C1Cc2ccccc2C(=O)N1
inactive: T-47D breast; 10 µM unless noted 71.1% | BT-549 breast; 10 µM unless noted 101% | MDA-MB-435 melanoma; 10 µM unless noted 99.4% | SW-620 colon; 10 µM unless noted 56.6% | MCF7 breast; 10 µM unless noted 56.8% | HCC-2998 colon; 10 µM unless noted 103% | KM12 colon 102%
active: HCT-116 colon; 10 µM unless noted 6.29%
